{"source": "PubChem BioAssay AID504332", "about": "(National Center for Advancing Translational Sciences (NCATS), 2011)", "note": "Among all 350,000 compounds or so, about 31,000 (8.9%) were called active. Roughly 15% stayed inconclusive and do not appear here. The list comes from a sample in which actives are over-represented; it also holds similar structures and randomly drawn compounds. A call without a number means that no potency is given here. Unmarked numbers belong to inactive results. Calls follow the shape of the dose curve; as a rule, active = well fitted inhibition curve with a large enough effect; inconclusive = small, poorly fitted or top-dose-only effect; inactive = no such curve, though single readings can be large or run the other way. Potency is read from the fitted curve at half-maximal effect."}
{"target": "Histone-lysine N-methyltransferase EHMT2 (Homo sapiens) (UniProt Q96KQ7)", "sequence (Q96KQ7 913-1193 limits assumed)": "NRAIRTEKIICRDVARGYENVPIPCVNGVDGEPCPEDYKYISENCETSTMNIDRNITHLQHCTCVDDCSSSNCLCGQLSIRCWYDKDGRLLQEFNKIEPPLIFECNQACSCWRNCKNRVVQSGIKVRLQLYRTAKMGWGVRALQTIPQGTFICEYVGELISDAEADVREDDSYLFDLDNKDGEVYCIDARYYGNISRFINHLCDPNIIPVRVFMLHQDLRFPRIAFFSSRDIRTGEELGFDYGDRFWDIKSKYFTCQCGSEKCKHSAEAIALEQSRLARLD", "assay": "qHTS Assay for Inhibitors of Histone Lysine Methyltransferase G9a; also: nearly all actives have a fitted effect of over 75% in size", "details": "G9a H3K9 monomethylation, AlphaScreen, 2 h; series mostly up to 59 µM", "procedure,_shortened": "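AlphaScreen read-out: biotin-H3K9 peptide (500 nM) methylation by 20 nM enzyme with 20 uM SAM, 2 h at room temperature after 15 min compound preincubation; anti-monomethyl H3K9 antibody plus donor/acceptor beads, 10 min dark.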"}
{"smiles": "O=C(Nc1nc2cc3c(cc2s1)OCCO3)c1cccc(S(=O)(=O)N2CCOCC2)c1", "Potency": "inactive"}
{"smiles": "O=C(CSc1ncc(CO)n1Cc1ccc(Cl)cc1)NCc1ccc(F)cc1", "Potency": "inactive"}
{"smiles": "Cc1ccc(C)c(NS(=O)(=O)c2ccc(OCC(=O)NCc3cccnc3)cc2)c1", "Potency": "inactive"}
{"smiles": "Cc1cccc(Oc2c([N+](=O)[O-])c(=O)n(C)c3ccccc23)c1", "Potency": "44.7 µM (active)"}
{"smiles": "O=C(COC(=O)c1cc2c(s1)CCCC2)NCc1ccccc1Cl", "Potency": "inactive"}
{"smiles": "CC1CN(C(=S)Nc2ccc(S(N)(=O)=O)cc2)CC(C)O1", "note": "(centres undefined)", "Potency": "inactive"}
{"smiles": "Cc1ccccc1-c1nc(SCC(=O)N(C)c2ccccc2)c2c(=O)n(C)c(=O)n(C)c2n1", "Potency": "inactive"}
{"smiles": "O=C(Cc1cccs1)Nc1nnc(SCc2ccc(F)cc2)s1", "Potency": "inactive"}
{"smiles": "COc1ccc2c(C)cc(SCC(=O)NCC3CCCO3)nc2c1", "note": "(centres undefined)", "activity, negative = inhibition": "17.7% [at 2.33 µM]"}
{"smiles": "CC(C)(C)NC(=O)COc1ccc(CNc2ccc3[nH]c(=O)[nH]c3c2)cc1", "Potency": "31.6 µM (active)"}
{"smiles": "O=C(COC(=O)CCCN1C(=O)c2cccc3cccc(c23)C1=O)NC1CCS(=O)(=O)C1", "note": "(centres undefined)", "activity, negative = inhibition": "3.13% [at 102 µM]"}
{"smiles": "COCCCNC(=O)Cc1ccc(-n2c(C)nc3cccnc32)cc1", "Potency": "inactive"}
{"smiles": "Cc1cc(-c2ccc(C)c(S(=O)(=O)N3c4ccccc4CC3C)c2)on1", "note": "(centres undefined)", "Potency": "inactive"}
{"smiles": "COc1ccccc1N1CCN(C(=O)c2ccc(S(=O)(=O)N3CCCCC3)cc2)CC1", "activity, negative = inhibition": "-28.9% [at 12.7 µM]"}
{"smiles": "COc1cc(C(=O)NCCc2csc3nc(-c4ccccc4C)nn23)cc(OC)c1OC", "Potency": "inactive"}
{"smiles": "COC(=O)c1scc(-c2ccccc2)c1S(=O)(=O)Nc1ccccc1", "Potency": "inactive"}
{"smiles": "O=C(CN1C(=O)S/C(=C\\c2ccccc2Cl)C1=O)NC1C=CS(=O)(=O)C1", "note": "(centres undefined)", "Potency": "inactive"}
{"smiles": "Cc1ccc(S(=O)(=O)N(C)C)cc1NC(=O)COC(=O)c1c(C)noc1C", "Potency": "inactive"}
{"smiles": "COc1ccc(COCC(O)CN2CCC(C(N)=O)CC2)cc1", "note": "(centres undefined)", "Potency": "inactive"}
{"smiles": "CCCCNC(=O)c1cn(CC)c2cc(N3CCN(C(=O)c4ccco4)CC3)c(F)cc2c1=O", "activity, negative = inhibition": "-11.5% [at 102 µM]"}
{"smiles": "COc1ccc(CCNc2nc(-c3ccc(F)cc3)cc(C(F)(F)F)n2)cc1OC", "Potency": "inactive"}
{"smiles": "CCCN(CC(=O)Nc1ccccc1OC)C(=O)CCC(=O)c1ccc(F)cc1", "Potency": "inactive"}
{"smiles": "CCN(CC)c1ccc(NC(=O)CN2C(=O)NC3(CCc4ccccc43)C2=O)cc1", "note": "(centres undefined)", "activity, negative = inhibition": "79.1% [at 12.7 µM]"}
{"smiles": "COc1ccc(C(=O)Oc2ccc(-c3nnco3)cc2)cc1S(=O)(=O)N1CCOCC1", "Potency": "50.1 µM (active)"}
{"smiles": "CC(=O)Nc1ccc(NC(=O)CSc2nnnn2C2CCCCC2)cc1", "Potency": "inactive"}
{"smiles": "CCOc1ccccc1/C=N/NC(=O)CNC(=O)COc1ccccc1", "Potency": "inactive"}
{"smiles": "CC(C)C(=O)OCC(=O)Nc1ccc2c(c1)CCC2", "Potency": "inactive"}
{"smiles": "COc1cc(CN(CC2CCCO2)C(=O)c2ccccc2F)cc(OC)c1OC", "note": "(centres undefined)", "Potency": "inactive"}
{"smiles": "O=C(CSC(=S)N1CCOCC1)c1cc(Br)cc(Br)c1O", "Potency": "79.4 µM (active)"}
{"smiles": "CCN1C(=O)[C@@H]2[C@@H](c3ccc(-c4ccc(OC)cc4)c(OC)c3)N3CCC[C@@]3(C(=O)OC)[C@@H]2C1=O", "activity, negative = inhibition": "-8.12% [at 2.33 µM]"}
{"smiles": "CN1CCN(S(=O)(=O)c2cccc(C(=O)O)c2)CC1", "Potency": "inactive"}
{"smiles": "O=C(NCc1ccc2c(c1)OCO2)c1c(O)nc2sccn2c1=O", "Potency": "inactive"}
{"smiles": "CCc1nnc(NS(=O)(=O)c2ccc(NC(=S)NC(=O)c3cccs3)cc2)s1", "Potency": "inactive"}
{"smiles": "Cc1c(Cl)cccc1NC(=O)C(=O)NCCc1csc2nc(-c3ccccc3F)nn12", "Potency": "inactive"}
{"smiles": "NC(=O)C1CCN(C2OC(=O)c3ccccc32)CC1", "note": "(centres undefined)", "Potency": "inactive"}
{"smiles": "Cc1[nH]n(-c2cccc(Cl)c2)c(=O)c1-c1ccc(Cl)cc1", "Potency": "inactive"}
{"smiles": "CC(=O)Nc1ccc(NC(=O)CSc2nnnn2-c2ccccc2F)cc1", "Potency": "inactive"}
{"smiles": "CCS(=O)(=O)N1CCc2cc(C(=O)N3CCN(c4ccccc4OC)CC3)ccc21", "Potency": "inactive"}
{"smiles": "COc1cccc(OC)c1OCCN1CCN(C(=O)c2ccco2)CC1", "Potency": "inactive"}
{"smiles": "CCc1ccc(NC(=O)Cn2nnc(C(=O)NCc3ccc4c(c3)OCO4)c2N)cc1", "Potency": "inactive"}
{"smiles": "COc1cc2c(cc1OC)C(c1ccc(C)o1)CC(=O)N2", "note": "(centres undefined)", "Potency": "20 µM (active)"}
{"smiles": "O=C(c1ccc(F)cc1)N1CCCC(c2nc(-c3cccs3)no2)C1", "note": "(centres undefined)", "Potency": "inactive"}
{"smiles": "CCN(CC)S(=O)(=O)c1ccc2nc(COC(=O)c3n[nH]c4ccccc34)[nH]c2c1", "activity, negative = inhibition": "12.7% [at 12.7 µM]"}
{"smiles": "CCN(CC)CCOc1ccc2c(c1)C(=NNC(=O)c1ccccn1)c1cc(OCCN(CC)CC)ccc1-2", "Potency": "22.4 µM (active)"}
{"smiles": "O=C(N/N=C/c1cc(Cl)cc([N+](=O)[O-])c1O)C(O)(c1ccccc1)c1ccccc1", "Potency": "28.2 µM (active)"}
{"smiles": "Cn1c(=O)c(=O)n(C)c2cc(NC(=O)c3ccccc3Br)ccc21", "Potency": "inactive"}
{"smiles": "COCCNC(=O)c1ccc(S(=O)(=O)c2ccc(Cl)cc2)c(NC(C)=O)c1", "activity, negative = inhibition": "-9.66% [at 102 µM]"}
{"smiles": "O=C(O)c1ccc(Cn2c(=S)[nH]c3cc(Cl)ccc3c2=O)cc1", "Potency": "39.8 µM (active)"}
{"smiles": "CN(C(=O)CSc1nnnn1-c1ccccc1)C1CCCCC1", "Potency": "inactive"}
{"smiles": "CCOC(=O)N1CCN(C(=O)Cc2ccc(-n3c(=S)[nH]c4ccccc4c3=O)cc2)CC1", "Potency": "44.7 µM (active)"}
{"smiles": "COc1ccc(Cl)cc1NC(=O)C1CC(=O)N(c2ccc(F)cc2)C1", "note": "(centres undefined)", "activity, negative = inhibition": "-1.46% [at 12.7 µM]"}
{"smiles": "O=C(Nc1ccccc1)O/N=C1\\CCCCC1c1ccc([N+](=O)[O-])cc1[N+](=O)[O-]", "note": "(centres undefined)", "Potency": "inactive"}
{"smiles": "CC1CCC(NC(=O)c2ccc(N3CCCC3=O)cc2)CC1", "note": "(centres undefined)", "Potency": "inactive"}
{"smiles": "CCN(C(=O)COC(=O)c1sccc1C)c1c(N)n(Cc2ccccc2)c(=O)[nH]c1=O", "activity, negative = inhibition": "4.77% [at 0.501 µM]"}
{"smiles": "CC(C)CN(Cc1c(O)ccc2c(=O)c(-c3ccccc3)coc12)CC(C)C", "Potency": "inactive"}
{"smiles": "COc1cc(C(=O)NCC(c2ccc(Cl)cc2)N2CCOCC2)cc(OC)c1OC", "note": "(centres undefined)", "Potency": "inactive"}
{"smiles": "COc1ccccc1NC(=O)C(=O)c1cc(C)n(-c2ccccc2F)c1C", "Potency": "inactive"}
{"smiles": "O=C(Nc1ccc(OC(F)(F)F)cc1)c1cc2c(=O)n3ccccc3nc2s1", "Potency": "inactive"}
{"smiles": "Cn1c(SCC(=O)c2ccc(F)cc2)nnc1-c1ccccn1", "Potency": "inactive"}
